Assay outcomes from PubChem.
Beta apoptosis: blocks beta cell apoptosis | 300,000 compounds, 0.8% hits | INS-1E cytokine-induced death, ATP luminescence, 48 h; percent of positive-control rescue, neutral wells zero | protection from apoptosis, % (test concentration not listed);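 active = Every replicate reaches about 75%, or at least half do and their mean reaches it too, limit read from the data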;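 note: 0% = cytokine-treated negative control wells and 100% = positive control rescue; higher means more ATP so stronger rescue from cytokine killing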
A1 inh: inhibitors of the anti-apoptotic protein A1, read as caspase activation; MEF A1-2A-BIM cells, Caspase-Glo 3/7 luminescence, 3 h; percent of clofoctol response, vehicle zero; caspase activation, % (no concentration beside the values); 330,000 compounds, 0.066% hits;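 active = over half of replicate activation scores above 10%, or exactly half above 10 with the replicate mean above 10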
Mdm2-MdmX inh: inhibitors of human Mdm2/MdmX interaction. AID 485346. 330,000 compounds, 3% hits. SaOS-2 split-luciferase Mdm2/MdmX complementation, luminescence. O15151+Q00987. inhibition, % at 8 µM;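 active = inhibition of at least 50% at 8 µM in the primary screen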
Jurkat NFkB inh: inhibitors of the PMA/ionomycin-induced NF-kB reporter in Jurkat cells; 330,000 compounds, 0.53% hits; PMA/ionomycin-induced NF-kB luciferase reporter, luminescence; inhibition, % at 4 µM; in the data active = inhibition above about 50%
NTR1 ag: activates human neurotensin receptor 1. NTR1-U2OS beta-arrestin-GFP spot imaging, agonist mode. activation, % at 20 µM. 330,000 compounds, 0.17% hits. AID 493036;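 active = activation at or above 40% of the spot to cytoplasm intensity ratio, with at least 20 cells analyzed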;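 note: 0% = DMSO without peptide and 100% = 100 nM NTR1 peptide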
Target sequence (P30989 whole entry, looked up): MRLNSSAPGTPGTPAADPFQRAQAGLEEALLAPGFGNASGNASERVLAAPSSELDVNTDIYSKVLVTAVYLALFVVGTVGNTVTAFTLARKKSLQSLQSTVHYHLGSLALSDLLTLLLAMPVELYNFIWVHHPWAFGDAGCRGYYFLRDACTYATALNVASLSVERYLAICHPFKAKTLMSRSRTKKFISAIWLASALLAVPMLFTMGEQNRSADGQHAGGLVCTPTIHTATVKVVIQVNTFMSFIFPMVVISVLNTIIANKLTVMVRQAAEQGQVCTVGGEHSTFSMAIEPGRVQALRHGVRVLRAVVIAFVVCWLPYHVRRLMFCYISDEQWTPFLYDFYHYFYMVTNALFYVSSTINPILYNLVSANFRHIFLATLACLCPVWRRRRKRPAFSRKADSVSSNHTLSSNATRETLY
697 NFkB inh: inhibitors of the PMA/ionomycin-induced NF-kB reporter in 697 B cells. 697 B-cell NF-kB luciferase reporter, 16 h. inhibition, % at 4 µM. 330,000 compounds, 0.33% hits; in the data active = inhibition above about 35%
* marks the source's active call; other numbers are inactive results. The list is not random: actives were taken first. Their share in the collection is about 3.8%.

Screening CC(=O)Nc1ccc2nc(NC(=O)CCc3ccccc3)sc2c1 returned Beta apoptosis -2.2, A1 inh 0.7, Mdm2-MdmX inh 11.4, Jurkat NFkB inh 4.2, NTR1 ag 0.1 and 697 NFkB inh -1.0.
For Cc1ccc(CNc2ccc3c(c2)ncn3C)cc1 the results were Beta apoptosis -2.4, A1 inh 0.8, Mdm2-MdmX inh -27.1, Jurkat NFkB inh -29.2, NTR1 ag 4.8 and 697 NFkB inh -30.6.
`CCN(CC(=O)Nc1ccc(NC(C)=O)cc1)C(=O)CCCOc1ccc(C(C)(C)C)cc1` gave Beta apoptosis 92.8*, A1 inh 0.0, Mdm2-MdmX inh 15.5, Jurkat NFkB inh 18.7, NTR1 ag 1.4 and 697 NFkB inh -8.8.
For CCN(c1ccc(NC(=O)COC(=O)C(C)N=C2NS(=O)(=O)c3ccccc32)cc1)C(C)C (stereo not given) the results were Mdm2-MdmX inh -14.4, Jurkat NFkB inh 6.1, NTR1 ag -0.5 and 697 NFkB inh 8.9.
`Cc1cccc(Cn2nnc3c2C(=O)c2ccccc2C3=O)c1` gave Beta apoptosis 109.8*, A1 inh -0.2, Mdm2-MdmX inh 42.3, Jurkat NFkB inh 11.7, NTR1 ag 5.0 and 697 NFkB inh -1.0.
For Cc1ccc(-c2nc(N/N=C/c3cccnc3)c3ccccc3n2)cc1 the results were Beta apoptosis 75.6*, A1 inh -7.6, Mdm2-MdmX inh -50.1, Jurkat NFkB inh -100.0, NTR1 ag 9.4 and 697 NFkB inh -104.4.
Screening CCCCC(=O)N1C/C=C\C(c2ccc(OC)cc2)N(Cc2ccc(F)cc2)C(=O)[C@H]1Cc1ccccc1 (stereo not given in full) returned Beta apoptosis 98.9*, A1 inh 0.3, Mdm2-MdmX inh 34.9, Jurkat NFkB inh 9.5, NTR1 ag 4.7 and 697 NFkB inh 24.9.
COc1cc2nc(NC(=O)c3ccccc3)[nH]c(=O)c2cc1OC was read as Beta apoptosis -3.3, A1 inh 0.8, Mdm2-MdmX inh -22.1, Jurkat NFkB inh -15.4, NTR1 ag -0.8 and 697 NFkB inh 3.5.
CSc1ccc(S(=O)(=O)Nc2ccc(N3CCOCC3)c(Cl)c2)cc1 was read as Beta apoptosis 103.9*, A1 inh -0.6, Mdm2-MdmX inh -19.9, Jurkat NFkB inh 22.2, NTR1 ag 2.1 and 697 NFkB inh -35.7.
Screening CCOc1ccc(S(=O)(=O)N2CCOCC2)cc1NC(=O)C1CCC1 returned Beta apoptosis -5.3, A1 inh 2.1, Mdm2-MdmX inh 6.9, Jurkat NFkB inh -7.8, NTR1 ag 0.1 and 697 NFkB inh 9.5.
`C=CC[C@@H](CC(=O)N[C@H](CO)Cc1ccccc1)C(=O)N[C@@H](COC(=O)[C@@H](CC=C)CC(=O)OC(C)(C)C)Cc1ccccc1` gave Beta apoptosis 8.5, A1 inh 0.3, Mdm2-MdmX inh 25.0, Jurkat NFkB inh 9.2, NTR1 ag 6.6 and 697 NFkB inh 3.6.
CCC(=O)Nc1ccc(C(=O)NNC(=O)C2CCCCC2)cc1 was read as Beta apoptosis 1.1, A1 inh 1.5, Mdm2-MdmX inh 11.7, Jurkat NFkB inh -4.3, NTR1 ag -0.4 and 697 NFkB inh 19.0.
`CC[N+](C)(CC)CCC(c1ccccc1)C1CCCCC1` (stereo not given) gave Beta apoptosis 105.5*, A1 inh -0.5, Mdm2-MdmX inh 24.9, Jurkat NFkB inh 1.2, NTR1 ag -0.8 and 697 NFkB inh 5.4.
O=C1/C(=N\S(=O)(=O)c2cccs2)C([n+]2cccc(Cc3ccccc3)c2)=C([O-])c2ccccc21 was read as Beta apoptosis 101.1*, A1 inh -0.2, Mdm2-MdmX inh 24.8, Jurkat NFkB inh 31.5, NTR1 ag 10.2 and 697 NFkB inh -18.9.
For COc1ccc(-c2sc3ccc(N4CCOCC4)cc3c2C#CCO)cc1 the results were Beta apoptosis 4.2, A1 inh -0.9, Mdm2-MdmX inh 35.1, Jurkat NFkB inh 28.2, NTR1 ag 13.7 and 697 NFkB inh -33.9.
C=CCn1cc(/C=N/Nc2nc3ccccc3[nH]2)c2ccccc21 was read as Beta apoptosis 109.0*, A1 inh -0.9, Mdm2-MdmX inh 36.7, Jurkat NFkB inh -32.1, NTR1 ag 11.8 and 697 NFkB inh -46.3.
Screening CC(=O)N1CCN(C(=O)c2ccc3c(c2)OCO3)CC1 returned Beta apoptosis -8.3, A1 inh 1.3, Mdm2-MdmX inh 4.8, Jurkat NFkB inh -14.2, NTR1 ag 0.3 and 697 NFkB inh -31.6.
